Data from the supplement of paper PMC6555819.

Legend:
Assay in all cases: PBM binding z-score (relative to random genomic background probes); higher = stronger binding; sequences stand for … in GC…GCGATTGACAGCGTAGAATGAAGG
[1] = test system: FXR:RXRa (NR concentration 270 nM, RXRa partner concentration 90 nM)
Summary of the method: (§1)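 Custom Agilent 4×180K protein-binding microarrays carried double-stranded probes, each with a 34-nt variable region. These regions held direct-repeat seeds, single-nucleotide variants, half-site ablations and random human genomic background sequences. Ligand-free nuclear receptor dimers were incubated on the arrays for 1 h, antibodies against each partner (one per run) detected binding, and scanned fluorescence was regression-normalized. Binding z-scores take the random background probes as reference.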

[2] = test system: LXRa:RXRa (NR concentration 270 nM, RXRa partner concentration 90 nM)
Summary of the method: as §1

[3] = test system: LXRa homodimer (NR concentration 270 nM)
Summary of the method: as §1

[4] = test system: LXRb:RXRa (NR concentration 270 nM, RXRa partner concentration 90 nM)
Summary of the method: as §1

[5] = test system: LXRb homodimer (NR concentration 270 nM)
Summary of the method: as §1

[6] = test system: PPARa:RXRa (NR concentration 270 nM, RXRa partner concentration 90 nM)
Summary of the method: as §1

[7] = test system: PPARg:RXRa (NR concentration 180 nM, RXRa partner concentration 90 nM)
Summary of the method: as §1

[8] = test system: PPARg:RXRa 270nM:90nM, anti-RXR (NR concentration 270 nM, RXRa partner concentration 90 nM)
Summary of the method: as §1

[9] = test system: PPARg:RXRa 30nM:10nM, anti-RXR (NR concentration 30 nM, RXRa partner concentration 10 nM)
Summary of the method: as §1

[10] = test system: PPARg:RXRa 90nM:30nM, anti-RXR (NR concentration 90 nM, RXRa partner concentration 30 nM)
Summary of the method: as §1

[11] = test system: PPARg:RXRa DBDmut IVT, anti-RXR (DBD mutation: RXRa K156A/R161A, NR concentration 270 nM, RXRa partner concentration 90 nM)
Summary of the method: as §1

[12] = test system: PPARg:RXRa IVT, anti-PPARg (NR concentration 270 nM, RXRa partner concentration 90 nM)
Summary of the method: as §1

[13] = test system: PPARg DBDmut:RXRa IVT, anti-PPARg (DBD mutation: PPARg1 K132A/R137A, NR concentration 270 nM, RXRa partner concentration 90 nM)
Summary of the method: as §1

[14] = test system: PPARg DBDmut IVT, anti-PPARg (DBD mutation: PPARg1 K132A/R137A, NR concentration 270 nM)
Summary of the method: as §1

[15] = test system: PPARg homodimer (NR concentration 180 nM)
Summary of the method: as §1

[16] = test system: PXR:RXRa (NR concentration 270 nM, RXRa partner concentration 90 nM)
Summary of the method: as §1

[17] = test system: PXR homodimer (NR concentration 270 nM)
Summary of the method: as §1

[18] = test system: RARa:RXR (NR concentration 270 nM, RXRa partner concentration 90 nM)
Summary of the method: as §1

[19] = test system: RARa homodimer (NR concentration 270 nM)
Summary of the method: as §1

[20] = test system: RARb:RXRa (NR concentration 270 nM, RXRa partner concentration 90 nM)
Summary of the method: as §1

CTCGAAAGGTCGGTTGAGCTGAGTATACGGATAA
PBM binding z-score [1]: 1.24 | PBM binding z-score [2]: 0.827 | PBM binding z-score [3]: -0.605 | PBM binding z-score [4]: 0.855 | PBM binding z-score [5]: -0.258 | PBM binding z-score [6]: 2 | PBM binding z-score [7]: 0.00937 | PBM binding z-score [8]: 0.523 | PBM binding z-score [9]: -0.12 | PBM binding z-score [10]: 0.207 | PBM binding z-score [11]: 0.0426 | PBM binding z-score [12]: 0.318 | PBM binding z-score [13]: -0.21 | PBM binding z-score [14]: -0.532 | PBM binding z-score [15]: 0.0115 | PBM binding z-score [16]: 0.392 | PBM binding z-score [17]: -0.439 | PBM binding z-score [18]: 0.834 | PBM binding z-score [19]: 0.167 | PBM binding z-score [20]: 2.58

CGAACGAGGGCATGAGTTGATAGCTAATGCCGAT
PBM binding z-score [1]: 0.677 | PBM binding z-score [2]: 0.398 | PBM binding z-score [3]: -0.532 | PBM binding z-score [4]: 0.00979 | PBM binding z-score [5]: -0.952 | PBM binding z-score [6]: 1.51 | PBM binding z-score [7]: 1.53 | PBM binding z-score [8]: 1.5 | PBM binding z-score [9]: 0.214 | PBM binding z-score [10]: 0.782 | PBM binding z-score [11]: 2.71 | PBM binding z-score [12]: 2.2 | PBM binding z-score [13]: 0.229 | PBM binding z-score [14]: -0.661 | PBM binding z-score [15]: 0.249 | PBM binding z-score [16]: 0.689 | PBM binding z-score [17]: 0.178 | PBM binding z-score [18]: 0.401 | PBM binding z-score [19]: 0.0358 | PBM binding z-score [20]: 2.08

GCTAGTTGGTCAGTAAAAGGTCACACTCCGGTCG
PBM binding z-score [1]: 3.15 | PBM binding z-score [2]: 4.29 | PBM binding z-score [3]: 4.97 | PBM binding z-score [4]: 3.76 | PBM binding z-score [5]: 0.637 | PBM binding z-score [6]: 4.19 | PBM binding z-score [7]: 2.49 | PBM binding z-score [8]: 4.24 | PBM binding z-score [9]: 1.86 | PBM binding z-score [10]: 3.7 | PBM binding z-score [11]: 1.66 | PBM binding z-score [12]: 2.87 | PBM binding z-score [13]: -0.175 | PBM binding z-score [14]: 0.207 | PBM binding z-score [15]: 3.12 | PBM binding z-score [16]: 4.77 | PBM binding z-score [17]: 0.877 | PBM binding z-score [18]: 5.45 | PBM binding z-score [19]: 1.9 | PBM binding z-score [20]: 4.3

TCTCGTTGGTCACGGAGGTCACACACGACGGGTA
PBM binding z-score [1]: 3.3 | PBM binding z-score [2]: 3.62 | PBM binding z-score [3]: 1.88 | PBM binding z-score [4]: 3.75 | PBM binding z-score [5]: 1.11 | PBM binding z-score [6]: 3.85 | PBM binding z-score [7]: 2.5 | PBM binding z-score [8]: 3.71 | PBM binding z-score [9]: 2.93 | PBM binding z-score [10]: 3.47 | PBM binding z-score [11]: 1.58 | PBM binding z-score [12]: 3.31 | PBM binding z-score [13]: 0.735 | PBM binding z-score [14]: 1.33 | PBM binding z-score [15]: 2.82 | PBM binding z-score [16]: 4.37 | PBM binding z-score [17]: 0.995 | PBM binding z-score [18]: 4.41 | PBM binding z-score [19]: 1.01 | PBM binding z-score [20]: 4.02

GATACAGGGTCAAGGCCTGAGTACGCGTATTGAT
PBM binding z-score [1]: 6.17 | PBM binding z-score [2]: 3.94 | PBM binding z-score [3]: -0.32 | PBM binding z-score [4]: 3.35 | PBM binding z-score [5]: -0.67 | PBM binding z-score [6]: 5.35 | PBM binding z-score [7]: 5.34 | PBM binding z-score [8]: 5.5 | PBM binding z-score [9]: 2.3 | PBM binding z-score [10]: 4.29 | PBM binding z-score [11]: 2.78 | PBM binding z-score [12]: 3.87 | PBM binding z-score [13]: 0.27 | PBM binding z-score [14]: 0.16 | PBM binding z-score [15]: 1.74 | PBM binding z-score [16]: 3.43 | PBM binding z-score [17]: 0.0722 | PBM binding z-score [18]: 3.99 | PBM binding z-score [19]: 0.47 | PBM binding z-score [20]: 4.4

GCTGCTAAGTCAGGTTGGTCAGCTAACGGGTACG
PBM binding z-score [1]: -0.434 | PBM binding z-score [2]: -0.657 | PBM binding z-score [3]: -0.43 | PBM binding z-score [4]: -0.836 | PBM binding z-score [5]: -0.829 | PBM binding z-score [6]: -0.794 | PBM binding z-score [7]: -0.46 | PBM binding z-score [8]: -0.678 | PBM binding z-score [9]: -0.924 | PBM binding z-score [10]: -0.942 | PBM binding z-score [11]: -0.0465 | PBM binding z-score [12]: -0.681 | PBM binding z-score [13]: -1.49 | PBM binding z-score [14]: -1.03 | PBM binding z-score [15]: -0.201 | PBM binding z-score [16]: -0.468 | PBM binding z-score [17]: -0.643 | PBM binding z-score [18]: -0.502 | PBM binding z-score [19]: -0.643 | PBM binding z-score [20]: -0.0361

AGAATGAGGATAAGATCAGGGAAACAGAATACAT
PBM binding z-score [1]: 0.459 | PBM binding z-score [2]: -0.133 | PBM binding z-score [3]: -0.218 | PBM binding z-score [4]: -0.0492 | PBM binding z-score [5]: -0.342 | PBM binding z-score [6]: -0.0848 | PBM binding z-score [7]: 1.2 | PBM binding z-score [8]: -0.174 | PBM binding z-score [9]: 0.433 | PBM binding z-score [10]: 0.00747 | PBM binding z-score [11]: -0.0375 | PBM binding z-score [12]: -0.0536 | PBM binding z-score [13]: -0.123 | PBM binding z-score [14]: 0.538 | PBM binding z-score [15]: 0.327 | PBM binding z-score [16]: -0.171 | PBM binding z-score [17]: 0.272 | PBM binding z-score [18]: 0.067 | PBM binding z-score [19]: 0.354 | PBM binding z-score [20]: 0.0475
